Hits are enriched below; roughly 4.6% of the tested compounds scored in any of these assays.
TRHR agonist = agonists of human TRH receptor; TRHR cells, calcium flux fluo-8, FDSS agonist mode; 0.18% of 360,000 active; activation, % at 2 µM; AID 493084
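Steps: seed TRHR cells overnight; add fluo-8 no-wash Ca dye, RT 30 min–1.5 h; record 10 s baseline; pin-transfer compounds; monitor fluorescence 1 cycle/s for the agonist window. Calcium increases flag candidate agonists.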
TRHR enhancer = allosteric enhancers of human TRH receptor. P34981. TRHR cells, fluo-8 calcium fluorescence, EC20 TRH enhancement. enhancement, % at 2 µM. 0.66% of 360,000 active. AID 493056; in the data active means enhancement above about 30%
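Enhancer read-out: after compound pinning and an initial kinetic agonist-mode read, an EC20 of TRH (10 nM final) was injected and fluo-8 calcium signal (Ex 480/Em 530) followed at 1 s/cycle for 100 cycles in TRHR-expressing cells.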
D1 PAM = human D1 dopamine receptor positive modulation | 0.036% of 360,000 active | HEK293 TREx D1 cells, calcium flux, dopamine EC20 potentiation | potentiation, % at 10 µM | AID 504651; in the data active means potentiation above about 30%
Target sequence (P21728 whole entry, looked up): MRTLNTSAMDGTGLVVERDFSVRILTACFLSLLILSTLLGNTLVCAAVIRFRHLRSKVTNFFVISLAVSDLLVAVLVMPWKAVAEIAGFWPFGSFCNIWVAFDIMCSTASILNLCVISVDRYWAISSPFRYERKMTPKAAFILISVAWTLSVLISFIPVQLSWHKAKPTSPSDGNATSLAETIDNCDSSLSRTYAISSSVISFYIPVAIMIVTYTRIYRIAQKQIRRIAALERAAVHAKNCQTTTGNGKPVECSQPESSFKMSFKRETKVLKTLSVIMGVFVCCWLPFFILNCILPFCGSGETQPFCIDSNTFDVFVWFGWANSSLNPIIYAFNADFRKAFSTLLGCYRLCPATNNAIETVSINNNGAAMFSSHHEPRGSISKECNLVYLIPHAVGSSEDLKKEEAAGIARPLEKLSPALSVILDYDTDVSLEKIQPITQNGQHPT
D1 antagonist = antagonists of human D1 dopamine receptor | 3.2% of 360,000 active | activity change, negative = inhibition, % at 10 µM | P21728 | AID 504652 | HEK293 TREx D1 cells, calcium flux, dopamine EC80; hits give low values; in the data active means activity change below about -30%
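Using tetracycline-induced force-coupled D1 Hek293 cells and a calcium dye, signals were followed for 180 s after compound, then for 180 s after EC80 dopamine, to detect inhibitors.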
D1 ag = agonists of human D1 dopamine receptor; P21728; HEK293 T-REx D1 cells, calcium flux, agonist mode; activation, % at 2 µM; 1% of 360,000 active; AID 504660
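Inducible HEK293 T-REx D1 cells, force-coupled to calcium signalling, were plated at 4000 cells/well with tetracycline and held overnight at 30 C. After no-wash calcium dye loading, compound-evoked calcium rise over 180 s flagged agonists.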
Each line names hits and unclear results; the compound was inactive in the other large screens; ! = not active in a repeat. Unless noted, no stated cut-off is given here; in the data, active means activation above about 30%; inactive means the rest.

CCN(CC)C(=O)c1sc2c(c1C)c(=O)n(-c1ccc(Cl)c(Cl)c1)c(=O)n2Cc1cc(=O)n2ccccc2n1	none
O=[S+]([O-])(c1ccc2c(c1)OCCO2)N1CCN([S+](=O)([O-])c2c(O)cc(F)cc2F)CC1	D1 antagonist -48.4
Cc1csc(NC(=O)c2ccc(COc3ccccc3)o2)n1	TRHR enhancer 30.4, D1 antagonist -35.3
COc1ccc(OC)c(S(=O)(=O)NCc2cn3c(C)csc3n2)c1	none
CCc1ccc(CNC(=O)c2ccc(-c3nc(CS(=O)(=O)c4ccccc4)c(C)o3)cc2)cc1	none
O=C(COC(=O)c1ccc(Cl)nc1)Nc1cccnc1Cl	none
CN1CC(=O)Nc2cc(C(=O)O)ccc21	D1 antagonist -31
COc1cccc(CNC(=O)c2ccc(Cl)c(NC3=NC4CS(=O)(=O)CC4S3)c2)c1 (configuration not stated)	D1 antagonist -90.1
O=C(C(=O)N1CCN(c2ccccc2F)CC1)c1c[nH]c2ccccc12	D1 antagonist -83
COc1cccc(C=Nc2ccc(N3CCOCC3)cc2)c1O	TRHR enhancer 36
c1ccc(COCCN2CCN(CCOCc3ccccc3)CC2)cc1	none
COC(=O)C1=C(C)Nc2nc(-c3ccccc3)nn2C1c1ccc(C)o1 (configuration not stated)	D1 antagonist -57.1
Cn1c(SCc2ccccc2)nc2c1c(=O)[nH]c(=O)n2C	D1 antagonist -35
C=CCNc1ncnc2c1cnn2-c1ccc(C)cc1C	none
CCC/C(O)=C1\C(=O)CC(C)(C)CC1=Nc1ccc(OC)cc1	D1 PAM 51
CC(C)(C)NNC(=S)Nc1cccc(C(F)(F)F)c1	TRHR enhancer 31.6
Cc1ccc(S(=O)(=O)N2CCOCC2)cc1C(=O)Nc1ccccc1C(=O)O	none
COc1ccc(CNC(=O)CSc2nnc3nc(C)cc(C)n23)cc1OC	none
COc1ccc(/C=C(\C#N)C(=O)NCc2cccs2)cc1OC	D1 antagonist -34.4
CCS(=O)(=O)N1CCN(c2ccc([N+](=O)[O-])c(NC(C)c3ccccc3)c2)CC1 (configuration not stated)	none
CC(C)N1CCN(c2ccc(OC[C@H]3CO[C@](Cn4cncn4)(c4ccc(Cl)cc4Cl)O3)cc2)CC1	D1 antagonist -43.8, D1 ag 61.5
FC(F)(F)c1ccc(NC(=S)NC2CCCCC2)cc1	D1 antagonist -43.9
O=C(NCc1ccncc1)c1nc(-c2ccc(C(F)(F)F)cc2)no1	D1 antagonist -39
O=C(O)c1cccc(Nc2ccc([N+](=O)[O-])cn2)c1	D1 antagonist -35
CC(=O)Nc1ccc(/C=C/c2nc(-c3ccccc3O)n(-c3ccccc3)n2)cc1	none
CCCN(CCC)CC(O)COc1ccc2c(c1)OCO2 (configuration not stated)	D1 antagonist -45.2
CCOC(=O)c1oc2cc(OC(C)=O)ccc2c(=O)c1-c1ccc(OC)c(OC)c1	none
COC(CC(=O)NNC(=S)Nc1ccc(Cl)cc1)OC	D1 antagonist -30
CC(C)c1c(C(=O)N/N=C/c2cccnc2)nnn1-c1nonc1N	none
CCOc1ccc(NC(=O)Cn2cnc3sc(C)c(S(=O)(=O)N4CCN(c5ccccc5OC)CC4)c3c2=O)cc1	none
COc1ccc2oc(=O)cc(CN3CCN(c4ccccc4OC)CC3)c2c1	none
COc1ccc(NC(=O)CCC2CCCC2)cc1OC	none
Nc1c(C(=O)Nc2nccs2)sc2nc(-c3cccs3)cc(C(F)(F)F)c12	D1 ag 115.6
O=S(=O)(NCCCN1CCN(c2ccccc2F)CC1)c1cccc2cccnc12	D1 antagonist -73
COc1ccc(NS(=O)(=O)c2cc([N+](=O)[O-])ccc2N/N=C\c2c(C)[nH]c3ccccc23)cc1	none
O=C(NCCc1ccccc1)C(=O)NCC1(c2ccccc2)CCCC1	D1 antagonist -31
O=S(=O)(NCCNS(=O)(=O)c1c(F)cccc1F)c1ccc2c(c1)OCCO2	none
CCCSc1oc(-c2ccco2)nc1S(=O)(=O)c1ccc(Br)cc1	D1 antagonist -36.4
COc1ccc(C2CC(c3ccc(F)cc3)=NN2c2ccccc2)cc1OC (configuration not stated)	D1 antagonist -78.4
O=C(NCc1n[nH]c(=S)n1Cc1ccccc1)c1ccccc1	none
CCOc1ccc(S(=O)(=O)Nc2cccc(-c3ccc(N4CCCC4)nn3)c2)cc1	none

Screens (PubChem)
